N-glyco inh – blocks N-linked glycosylation in D54 reporter cells; actives 0.23% (n = 360,000); D54 ERlucT glycosylation luciferase reporter, 24 h; percent of 100 nM tunicamycin response; AID 588692; reporter increase, % at 12.5 µM;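 active means mean luciferase reporter signal, scaled so untreated is 0 and the glycosylation-blocking control 100, at or above a set limit in every replicate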;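 further: luciferase carries N-glycosylation sites so blocking glycosylation raises the light; 0% = median of neutral control wells and 100% = median of 100 nM tunicamycin wells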
ALR H2O2 inh – blocks human ALR sulfhydryl oxidase activity; P55789; purified ALR, DTT oxidation, H2O2 HRP-luminol luminescence; inhibition, % (no concentration beside the values); actives 3.8% (n = 290,000); AID 485317;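 active means mean replicate inhibition above about 79%, with every replicate also reaching it, limit read from the data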
CASP6 VEID inh – blocks human caspase-6 cleavage activity. actives 0.53% (n = 350,000). AID 686996. purified caspase-6, Z-VEID-R110 cleavage fluorescence. inhibition, % at 12.5 µM. P55212;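 active means mean inhibition across replicates at least about 35%, with every replicate also reaching that limit, limit read from the data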;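 further: 0% = median of neutral control wells and 100% = no fluorescence left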
NSD2 inh – NSD2 (human) methyltransferase inhibition; actives 0.54% (n = 310,000); inhibition, % at 12.5 µM; NSD2 peptide methylation, AlphaScreen, 120 min; O96028; in the data active means inhibition above about 50%
CDK5 inh – inhibitors of human CDK5/p35 kinase | Q00535+Q15078 | Recombinant CDK5/p35, ADP-Glo luminescence, 60 min | inhibition, % at 10 µM | actives 0.01% (n = 330,000);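 active means highest replicate inhibition of at least 50% and at least 75% of replicates reaching 50%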;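 further: plate controls were DMSO neutral control for no effect and GW8510 at 10 µM for full effect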
Target sequence (Q00535 whole entry, looked up): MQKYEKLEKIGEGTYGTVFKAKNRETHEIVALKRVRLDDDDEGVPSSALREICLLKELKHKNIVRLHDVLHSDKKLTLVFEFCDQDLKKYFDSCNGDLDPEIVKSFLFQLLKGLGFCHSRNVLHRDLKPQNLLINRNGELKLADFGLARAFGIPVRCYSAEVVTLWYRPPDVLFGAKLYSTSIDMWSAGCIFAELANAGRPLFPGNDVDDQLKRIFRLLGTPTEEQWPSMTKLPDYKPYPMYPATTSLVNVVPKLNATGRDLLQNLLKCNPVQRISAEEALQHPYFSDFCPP
Target sequence (Q15078 whole entry, looked up): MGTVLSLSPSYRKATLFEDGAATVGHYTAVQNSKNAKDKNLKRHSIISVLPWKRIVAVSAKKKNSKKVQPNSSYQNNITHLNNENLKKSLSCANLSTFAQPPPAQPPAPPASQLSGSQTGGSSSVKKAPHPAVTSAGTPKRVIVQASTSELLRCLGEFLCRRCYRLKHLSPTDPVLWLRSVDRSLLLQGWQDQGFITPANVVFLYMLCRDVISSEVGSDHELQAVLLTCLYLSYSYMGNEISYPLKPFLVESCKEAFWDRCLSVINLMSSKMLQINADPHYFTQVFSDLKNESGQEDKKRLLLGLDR
SUMO Mot1 rescue – SUMOylation pathway inhibition by Mot1-301 growth rescue | S. cerevisiae Mot1-301 growth rescue, ATP luminescence, 38.5C; percent above DMSO median, 100 means doubled | growth rescue, % at 18.8 µM | actives 1% (n = 320,000);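 active means every valid replicate shows activation above 250% relative to neutral control wells; inactive means the rest, any valid replicate at or below 250%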;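 further: OY570 slx delta 5 strain wells were the positive control but not used for scaling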
Alpha artifact – interferes with AlphaScreen signal, flagging NSD2 false positives | AID 1053174 | actives 9.4% (n = 1,500) | AC35, µM (titrated, usually from 10 µM), for the others: top-dose activity change, negative = signal loss | AlphaScreen artifact counterscreen, preloaded methylated H4 peptide | shares compounds with NSD2 inh; call rule not given here
The depositor's hits bear a star; . = no result given. Most compounds without a hit are left out; they make up all but 3.9% or so of the library.

SMILES	N-glyco inh	ALR H2O2 inh	CASP6 VEID inh	NSD2 inh	CDK5 inh	SUMO Mot1 rescue	Alpha artifact
COc1ccc(C2CC(=O)c3c(C)nc(N4CCN(c5ccccc5)CC4)nc3C2)cc1 (configuration not stated)	-3.5	2.2	.	52.8*	0.7	2.0	-5.6%
C[C@@H]1CN([C@H](C)CO)C(=O)c2cc(NC(=O)c3ccncc3)ccc2O[C@@H]1CN(C)Cc1ccc(Cl)c(Cl)c1	.	.	-1.1	.	.	.	.
CC1CCCCC12NC(=O)N(CC(=O)NC(=O)NCc1ccco1)C2=O (configuration not stated)	0.4	-5.7	.	121.3*	-0.4	-11.7	4.7%
COc1cc(Nc2cccc(-c3ccccc3)n2)cc(OC)c1OC	3.0	.	3.7	12.6	.	.	.
COCCNC(=O)c1onc(CSc2ccc(Cl)cc2)c1C(=O)O	0.4	-6.4	-1.7	.	-1.2	9.4	.
COc1ccc(C(=O)NNC2CC(=O)N(Cc3ccccc3)C2=O)cc1OC (configuration not stated)	0.3	.	.	0.7	0.0	-0.2	.
CCOc1ncccc1C(=O)Nc1ccccc1F	2.5	1.1	3.6	-2.6	1.6	-27.0	.
Cc1ccc(S(=O)(=O)N2CCN(C(=O)CCn3nc(C)c(C)c3C)CC2)cc1	1.8	-5.5	-0.2	3.1	-0.7	-6.1	.
COc1ccc(CCCc2n[nH]c(=S)n2C)cc1C	3.5	31.5	2.0	52.3*	2.5	65.1	-1.7%
Cn1c(=O)c2c(nc(CN3CCc4ccccc4C3)n2CCc2ccccc2)n(C)c1=O	.	.	.	68.6*	.	.	-3.8%
COc1ccc(-c2oc(=O)c3cc(OC)c(OC)cc3c2/C=C/c2ccc(OC(C)=O)cc2)cc1	-0.5	1.0	0.8	.	-1.2	2.9	.
COc1ccc2nc(NNC(=O)COc3ccccc3)sc2c1	1.6	-22.6	0.4	1.0	-0.6	-0.8	.
Cc1c(-c2cccc(Cl)c2)nc2ccccc2c1C(=O)OC/C(O)=C(\C#N)c1nc2ccccc2[nH]1	63.2*	.	2.7	55.9*	1.1	-9.9	-9.3%
CCNCCNc1ccc(Cl)cc1[N+](=O)[O-]	-3.0	-11.0	.	63.8*	0.1	33.8	-3.4%
O=C(NC(c1ccc(Cl)cc1)c1cc(Cl)c2cccnc2c1O)c1cccnc1 (configuration not stated)	-11.6	-1.5	.	62.7*	0.8	-13.6	-3.5%
Cc1onc(-c2c(Cl)cccc2Cl)c1C(=O)ONC(=O)c1cc(C(F)(F)F)cc(C(F)(F)F)c1	0.2	-8.3	-5.1	59.2*	0.1	204.0	-0.4%
O=C(O)c1ccc2cccnc2c1O	0.1	-18.2	3.5	60.7*	-2.7	3.0	-4.7%
O=c1cc(COc2ncnc3c(Cl)cc(Cl)cc23)nc2sccn12	-2.1	.	8.3	1.2	0.3	341.3	.
COc1ccccc1OCCC(=O)OCC(=O)NCc1ccc(F)cc1	3.8	.	2.2	5.0	0.5	-12.6	.
O=C(CN1CCCCC1)N1CCN(c2ccccc2)CC1	2.0	37.0	-0.7	-1.5	-8.0	15.5	.
C[C@@H]1CCCCO[C@@H](CN(C)C(=O)c2ccccc2)[C@H](C)CN([C@@H](C)CO)C(=O)c2cc(NS(=O)(=O)c3ccccc3)ccc2O1	.	.	-3.2	.	.	.	.
O=C(NCc1cccnc1)c1ccc2c(c1)OCO2	2.0	-16.4	2.6	66.4*	-0.6	.	-2.5%
CCn1c(SCC(=O)c2ccc(O)c(O)c2)nnc1-c1ccccc1OC	-2.9	98.8*	.	88.4*	-0.7	47.8	-18.8%
Cc1noc(C)c1NC(=O)N(C)C[C@H]1Oc2ncc(C#CC3CC3)cc2C(=O)N([C@H](C)CO)C[C@H]1C	.	.	0.3	.	.	.	.
CO[C@@H]1CN(C)C(=O)c2cc(NS(=O)(=O)c3ccc(Cl)cc3)ccc2OC[C@@H](C)N(C)C[C@H]1C	.	.	0.2	.	.	.	.
CC(=O)c1ccc(NC(=O)CC2Nc3cccc4cccc(c34)NC2=O)cc1 (configuration not stated)	4.8	.	8.8	78.2*	-0.1	238.4	-4.9%
COc1ccc(S(=O)(=O)N[C@@H]2C=C[C@H](CC(=O)N3CCN(c4ccccc4)CC3)O[C@@H]2CO)cc1	.	.	1.3	.	.	.	.
O=C(N/N=C/c1cccnc1)c1ccc(O)cc1	3.0	2.9	-0.1	1.3	0.0	8.2	.
CC(C)C(=O)NNc1ccccc1	0.9	42.3	.	-4.5	.	2.5	.

Assay outcomes deposited in PubChem by Broad Institute.
